Where “and” joins values, the source holds several entries; their conditions need not be identical. Equal values may be shown once. Among all 6,400 compounds or so, about 610 (9.5%) were called active. What follows is part of a selection rich in actives, with near analogues and random picks from the rest. A number with no mark means an inactive call. No stated cut-off is given here; in the data, active means activity change below about -70%; inconclusive means no clear call, values can overlap the other calls; inactive means above that.
assay: Toxoplasma gondii ME49Luc growth in HeLa cells, luciferase, no IFN-y, primary screen (AID 1259421); conditions: T. gondii ME49Luc in HeLa, 72 h, stronger effect = lower value, concentration not given here

**Q.** With `CCCCCCCCCCCC[C@H](C(=O)O)[C@@H](C)C(=O)O` as the molecule, how does the activity change, negative = inhibition read?
**A.** 2.19%

**Q.** With `CC1=C(SCCO)C(=O)c2ccccc2C1=O` as the molecule, how does the activity change, negative = inhibition read?
**A.** 29.8%

**Q.** Which activity change, negative = inhibition does the source give for `CC1(C)CCC(C)(C)c2cc(Cn3cccn3)c(/C=C/c3ccc(C(=O)O)cc3)cc21` here?
**A.** 15.2%

**Q.** Which activity change, negative = inhibition does the source give for `O=C(O)c1ccc2c(c1)nc(Nc1cccc(Cl)c1)c1ccncc12` here?
**A.** -81.6% (active)

**Q.** Which activity change, negative = inhibition does the source give for `Nc1nc2c(c(=O)[nH]1)N(C=O)[C@@H](CNc1ccc(C(=O)N[C@@H](CCC(=O)O)C(=O)O)cc1)CN2` here?
**A.** 22.2%

**Q.** Which activity change, negative = inhibition does the source give for `C=C1c2cccc(O)c2C(=O)C2C(=O)[C@]3(O)C(=O)C(C(N)=O)C(=O)[C@@H](N(C)C)[C@@H]3[C@@H](O)[C@H]12` (some centres not stated) here?
**A.** -67.5% and 19%

**Q.** Which activity change, negative = inhibition does the source give for `COc1c2ccoc2cc2oc(C)cc(=O)c12` here?
**A.** 0.747%

**Q.** For `CC(=O)NCC(=O)N1[C@@H]2CC[C@H]1c1ccc(Nc3ncc(C(F)(F)F)c(NC4CCC4)n3)cc12`, which activity change, negative = inhibition is on record?
**A.** -73.8% (active)

**Q.** For `Nc1ccccc1NC(=O)c1ccc(CNc2nccc(-c3cccnc3)n2)cc1`, which activity change, negative = inhibition is on record?
**A.** -79.8% (active) and -89.7% (active)

**Q.** Which activity change, negative = inhibition does the source give for `COc1ccc(C(=O)NCc2ccc(OCCN(C)C)cc2)cc1OC` here?
**A.** -2.71%

**Q.** With `CC(=O)N[C@H]1[C@H]([C@H](O)[C@H](O)CO)OC(C(=O)O)=C[C@@H]1N=C(N)N` as the molecule, how does the activity change, negative = inhibition read?
**A.** 10.9%

**Q.** For `O=C(/C=C/c1ccc2ccccc2n1)c1ccncc1`, which activity change, negative = inhibition is on record?
**A.** 3.25%

**Q.** For `CC[C@@H](Nc1c(Nc2cccc(C(=O)N(C)C)c2O)c(=O)c1=O)c1ccc(C)o1`, which activity change, negative = inhibition is on record?
**A.** -16.5%

**Q.** Which activity change, negative = inhibition does the source give for `O=c1[nH]c(=O)n([C@H]2C[C@H](O)[C@@H](CO)O2)cc1C(F)(F)F` here?
**A.** -19.7% and 1.85%

**Q.** With `CC(C)(C)C(=O)OCOP(=O)(COCCn1cnc2c(N)ncnc21)OCOC(=O)C(C)(C)C` as the molecule, how does the activity change, negative = inhibition read?
**A.** -84.5% (active) and -86.9% (active)

**Q.** With `C#C[C@]1(O)CCC2C3CCC4=Cc5oncc5C[C@]4(C)C3CC[C@@]21C` (some centres not stated) as the molecule, how does the activity change, negative = inhibition read?
**A.** -82.2% (active) and -83.7% (active)

**Q.** Which activity change, negative = inhibition does the source give for `COc1ccc(C2CC(c3c(O)cc(C)oc3=O)=NCCS2)c(OC)c1` (configuration not stated) here?
**A.** 10.3%

**Q.** With `CC1(C)O[C@@H]2CC3C4C[C@H](F)C5=CC(=O)CC[C@]5(C)C4[C@@H](O)C[C@]3(C)[C@]2(C(=O)CO)O1` (some centres not stated) as the molecule, how does the activity change, negative = inhibition read?
**A.** -1.03% and -3%

**Q.** Which activity change, negative = inhibition does the source give for `C=C1c2c(Cl)ccc(O)c2C(=O)C2C(=O)[C@]3(O)C(=O)C(C(N)=O)C(=O)[C@@H](N(C)C)[C@@H]3[C@@H](O)[C@H]12` (some centres not stated) here?
**A.** -9.94% and 7.28%

**Q.** For `O=C1c2ccccc2C(Cc2ccnc(F)c2)(Cc2ccnc(F)c2)c2ccccc21`, which activity change, negative = inhibition is on record?
**A.** 21.9% and 12.1%

**Q.** For `CN1CCc2c(c3ccccc3n2Cc2ccc(C(=O)NO)cc2)C1`, which activity change, negative = inhibition is on record?
**A.** -47%

**Q.** For `CC(=O)OC1C(=O)C2(C)C(O)CC3OCC3(OC(C)=O)C2C(OC(=O)c2ccccc2)C2(O)CC(OC(=O)C(O)C(NC(=O)c3ccccc3)c3ccccc3)C(C)=C1C2(C)C` (configuration not stated), which activity change, negative = inhibition is on record?
**A.** -87.7% (active)

Source: PubChem BioAssay AID1259421 (Broad Institute, 2018)
